Results as given in the supplement of paper PMC8975748.
Structures can show the parent of a compound that is named as a salt.

system: Saccharomyces cerevisiae BY4741 SeMeCo community; experiment: z-score of subpopulation abundance vs DMSO median, subpopulation auxotrophic for HLU; higher = larger share of this subpopulation than in DMSO controls; conditions: 10 µM; 24 h; SM minimal medium; subpopulation (auxotrophy): HLU
Experimental: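 Fluorescent four-plasmid SeMeCo (self-establishing metabolically cooperating S. cerevisiae BY4741 community; plasmids pH-mRuby2, pL-mWasabi, pU-eCFP, pM-TagRFP657) was grown 24 h in minimal SM medium with each Selleck FDA-approved drug at 10 µM in 384-well plates. Cells were fixed and imaged by high-content confocal microscopy. For each auxotrophic subpopulation (and the prototroph), a z-score gives the deviation from the DMSO vehicle-control population median.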

Row | Compound | z-score of subpopulation abundance
1 | Cn1nnc(-c2ccc(-c3ccc(N4C[C@H](COP(=O)(O)O)OC4=O)cc3F)cn2)n1 [Tedizolid Phosphate] | -0.8
2 | C[N+]1(C)[C@@H]2C[C@@H](OC(=O)C(O)(c3cccs3)c3cccs3)C[C@H]1[C@@H]1O[C@@H]12 [Tiotropium Bromide hydrate] | -0.81
3 | Cc1ccccc1OCC(O)CO (stereo not given) [Mephenesin] | -0.38
4 | CNCCCN1c2ccccc2CCc2ccccc21 [Desipramine Hydrochloride] | -0.62
5 | CCN(CC)C(=O)C1(c2ccccc2)CC1CN (stereo not given) [Milnacipran HCl] | -0.08
6 | Nc1nc2c(ncn2COC(CO)CO)c(=O)[nH]1 [Ganciclovir] | 0.54
7 | C[C@H](NCc1ccc(OCc2cccc(F)c2)cc1)C(N)=O [Safinamide Mesylate] | 0.4
8 | CCc1nn(CCCN2CCN(c3cccc(Cl)c3)CC2)c(=O)n1CCOc1ccccc1 [Nefazodone hydrochloride] | 0.16
9 | CN(C)[C@@H]1C(=O)C(C(N)=O)=C(O)[C@@]2(O)C(=O)C3=C(O)c4c(O)ccc(Cl)c4[C@@H](O)[C@H]3C[C@@H]12 [Demeclocycline HCl] | -0.4
10 | CCC(=O)NS(=O)(=O)c1ccc(-c2c(-c3ccccc3)noc2C)cc1 [Parecoxib Sodium] | 0.91
11 | CCCCOc1ccc(CC(=O)NO)cc1 [Bufexamac] | -0.71
12 | CN1CCCN=C1/C=C/c1cccc(O)c1 [Oxantel Pamoate] | -0.35
13 | CC[C@H](c1ccc(O)cc1)[C@@H](CC)c1ccc(O)cc1 [Hexestrol] | -0.58
14 | O=C(O)Cc1ccccc1Nc1c(Cl)cccc1Cl [Diclofenac Sodium] | -1.75
15 | COCCOC(=O)C1=C(C)NC(C)=C(C(=O)OC(C)C)C1c1cccc([N+](=O)[O-])c1 (stereo not given) [Nimodipine] | -0.01
16 | Nc1nc2[nH]cc(CCc3ccc(C(=O)N[C@@H](CCC(=O)O)C(=O)O)cc3)c2c(=O)[nH]1 [Pemetrexed] | 4.74
17 | Nc1nc2ccc(OC(F)(F)F)cc2s1 [Riluzole] | -0.57
18 | CNCc1cc(-c2ccccc2F)n(S(=O)(=O)c2cccnc2)c1 [Vonoprazan Fumarate (TAK-438)] | -0.64
19 | O=C(O)c1ccccc1O [Salicylic acid] | -0.57
20 | CCOc1cc(N)c([N+](=O)[O-])cc1C(=O)NC1CCN(CC2CC=CCC2)CC1 (stereo not given) [Cinitapride Hydrogen Tartrate] | 0.47

Row | Compound | z-score of subpopulation abundance
21 | COCC(=O)Nc1cc(Sc2ccccc2)ccc1N=C(NC(=O)OC)NC(=O)OC [Febantel] | -0.05
22 | CCS(=O)(=O)CCn1c([N+](=O)[O-])cnc1C [Tinidazole] | 0.09
23 | CCOC(=O)C1=C(C)NC(C)=C(C(=O)OCC)C1c1ccccc1/C=C/C(=O)OC(C)(C)C [Lacidipine] | -0.94
24 | COc1ccc(Cl)cc1C(=O)NCCc1ccc(S(=O)(=O)NC(=O)NC2CCCCC2)cc1 [Glyburide (Glibenclamide)] | 0.43
25 | CCCCCc1ccc(C)cc1O [Amylmetacresol] | 0.35
26 | Cn1c([N+](=O)[O-])cnc1COC(N)=O [Ronidazole] | -0.68
27 | CCCc1cc(C(N)=S)ccn1 [Protionamide] | -0.42
28 | CC(=O)N1CCN(c2ccc(OCC3COC(Cn4ccnc4)(c4ccc(Cl)cc4Cl)O3)cc2)CC1 (stereo not given) [Ketoconazole] | -0.27
29 | CCOC(=O)C1=C(C)NC(C)=C(C(=O)OC)C1c1cccc([N+](=O)[O-])c1 (stereo not given) [Nitrendipine] | -0.48
30 | Oc1ccc(Cl)c2cccnc12 [Cloxiquine] | 17.6
31 | CCCCNc1ccc(C(=O)OCCN(C)C)cc1 [Tetracaine HCl] | -0.27
32 | CC1(C)S[C@@H]2[C@H](NC(=O)Cc3ccccc3)C(=O)N2[C@H]1C(=O)O [Benzathine penicilline] | -0.11
33 | Nc1ccc2cc3ccc(N)cc3nc2c1 [Proflavine] | -4.19
34 | O=C(c1ccc(F)cc1)C1CCN(CCn2c(=O)[nH]c3ccccc3c2=O)CC1 [Ketanserin] | 0.14
35 | O=[N+]([O-])c1ccc(O)c2ncccc12 [Nitroxoline] | 24.8
36 | COCCCN1CCC(NC(=O)c2cc(Cl)c(N)c3c2OCC3)CC1 [Prucalopride Succinate] | 1.78
37 | CCCN[C@H]1CCc2nc(N)sc2C1 [Pramipexole dihydrochloride] | -0.24
38 | Cc1cc(C)nc(O)n1.O=C(Nc1ccc([N+](=O)[O-])cc1)Nc1ccc([N+](=O)[O-])cc1 [Nicarbazin] | -0.28
39 | CC[C@H](C)C(=O)O[C@H]1C[C@@H](C)C=C2C=C[C@H](C)[C@H](CC[C@@H]3C[C@@H](O)CC(=O)O3)[C@H]21 [Lovastatin] | 0.37
40 | C=C[C@H]1CN2CC[C@H]1C[C@H]2[C@H](O)c1ccnc2ccc(OC)cc12 [Quinine HCl Dihydrate] | -0.42
